The text below walks through data of PubChem BioAssay.

Experiment [1] can be described thus: optical density shifts of acrAB sulA E. coli – strain DRC41, OD650, 48 h, E. coli filamentation inducer project, primary screen (AID 1152).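 Also: E. coli MC1000 strain DRC41 lacking acrAB efflux pump and sulA.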 The note with it: higher = more signal, called active from +8 up or from −8 down.
A short description of experiment [2]: probe aLefty1 binding on compound microarray – biochemical, small-molecule microarray, 635/667 nm fluorescence, primary screen (AID 1153).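 Also: score merges spot fluorescence with signal-to-noise ratio from the scanned slide images.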 The note with it: higher = more signal.
The nature of experiment [3]: plasmodial surface anion channel blockers, osmotic lysis – cell-based, P. falciparum Indochina, OD700, 1 h, primary screen (AID 1154). The note with it: P. falciparum Indochina infected RBC osmotic lysis, higher = more signal, called active from +8 up or from −8 down.
The nature of experiment [4]: plasmodial surface anion channel blockers, osmotic lysis – cell-based, P. falciparum Indochina, OD700, 2 h, primary screen (AID 1155).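 Also: lysis reports solute entry through the parasite surface anion channel PSAC.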 The note with it: P. falciparum Indochina infected erythrocytes, higher = more signal, called active from +8 up or from −8 down.
The nature of experiment [5]: changes in parasitized red cell lysis, either direction – P. falciparum Indochina, OD700, 3 h, PSAC antagonist project, primary screen (AID 1156). The note with it: P. falciparum-infected erythrocytes, osmotic lysis, higher = more signal, called active from +8 up or from −8 down.
Experiment [6] in a line: plasmodial surface anion channel blockers, osmotic lysis – cell-based, P. falciparum Indochina, OD700, 18 h, primary screen (AID 1157). The note with it: P. falciparum Indochina infected erythrocytes, osmotic lysis OD700, 18 h; higher = more signal, called active from +8 up or from −8 down.
A short description of experiment [7]: S6 kinase pathway phospho-S6 level changes – cell-based, A549, cytoblot, luminescence, serum-stimulated, primary screen (AID 1158).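 Also: serum-stimulated A549 lung adenocarcinoma cells; signal is phosphorylated S6 detected by cytoblot immunostaining with HRP secondary.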 The note with it: 5 h, higher = more signal.
The target in experiment [8] is NADPH oxidase 2 (Homo sapiens) (UniProt P04839). In words: compounds shifting NOX2 Amplex Red fluorescence – cell-based, HEK293-NOX2, PMA-stimulated, NOX inhibitor project, primary screen (AID 1159). Also: test concentration not given here. The note with it: 45 min, higher = more signal, called active from +8 up or from −8 down.
The target in experiment [9] is NADPH oxidase 4 (Homo sapiens) (UniProt Q9NPH5). In words: compounds shifting NOX4 Amplex Red fluorescence – cell-based, HEK293-NOX4, tetracycline-induced, NOX inhibitor project, primary screen (AID 1160). The note with it: HEK293-NOX4, Amplex Red H2O2 fluorescence, 45 min; higher = more signal, called active from +8 up or from −8 down.
Experiment [10] addresses NADPH oxidase 5 (Homo sapiens) (UniProt Q96PH1). In words: compounds shifting NOX5 Amplex Red fluorescence – cell-based, HEK293-NOX5, NOX inhibitor project, primary screen (AID 1161). The note with it: HEK293-NOX5, ionomycin, 45 min, higher = more signal.
The nature of experiment [11]: compound effects on lung adenocarcinoma cell viability – A549, calcein-AM fluorescence, 48 h, basal, profiling panel (AID 1162). Also: test concentration not given here. The note with it: higher = more signal.
Experiment [12] in a line: compound effects on differentiated 3T3-L1 adipocyte viability – cell-based, 3T3-L1 adipocytes, calcein-AM fluorescence, 48 h, basal, profiling panel (AID 1163). Also: test concentration not given here. The note with it: 3T3-L1 adipocytes viability, higher = more signal.
Experiment [13] can be described thus: compound effects on hepatocellular carcinoma cell viability – HepG2, calcein-AM fluorescence, 48 h, basal, profiling panel (AID 1164). Also: test concentration not given here. The note with it: higher = more signal.
The nature of experiment [14]: compound effects on multiple myeloma cell viability – MM1S, calcein-AM fluorescence, 48 h, basal, profiling panel (AID 1165).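 Also: viability of MM1S multiple myeloma cells under basal unstimulated conditions; test concentration not given here.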 The note with it: higher = more signal.
A short description of experiment [15]: calcein-AM signal in unstimulated myeloma cells – cell-based, calcein-AM fluorescence, 48 h, PK04 Diversity Set, profiling panel (AID 1166).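 Also: cells grown under basal conditions without added stimulus; test concentration not given here.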 The note with it: RPMI8226 myeloma viability, higher = more signal.
Experiment [16] in a line: JC-1 mitochondrial signal, unstimulated HepG2 cells – cell-based, JC-1 fluorescence, 24 h, 100 nL compound, profiling panel (AID 1167). Also: test concentration not given here. The note with it: HepG2 mitochondrial potential, higher = more signal.
The nature of experiment [17]: JC-1 mitochondrial signal, unstimulated adipocytes – cell-based, JC-1 fluorescence, 3T3-L1 adipocytes, 24 h, 100 nL compound, profiling panel (AID 1168). Also: test concentration not given here. The note with it: JC-1 mitochondrial fluorescence, higher = more signal, called active from +8 up or from −8 down.
A short description of experiment [18]: JC-1 mitochondrial signal, unstimulated myeloma cells – cell-based, JC-1 fluorescence, RPMI8226, 24 h, 100 nL compound, profiling panel (AID 1169). Also: test concentration not given here. The note with it: JC-1 mitochondrial potential fluorescence, higher = more signal.
The nature of experiment [19]: JC-1 mitochondrial signal, unstimulated MM1S myeloma – cell-based, JC-1 fluorescence, 24 h, 100 nL compound, profiling panel (AID 1170). Also: test concentration not given here. The note with it: MM1S mitochondrial potential, higher = more signal.
A short description of experiment [20]: resazurin metabolic signal in A549 cells – cell-based, resazurin fluorescence, 24 h, PK04 Diversity Set, profiling panel (AID 1171). Also: test concentration not given here. The note with it: A549 viability, higher = more signal, called active from +8 up or from −8 down. Background: Resazurin is reduced to fluorescent resorufin, in cell work by metabolically active cells.

Calls of active or inactive are those of the source.

Chain of NADPH oxidase 2 (Homo sapiens) (P04839 whole entry, looked up): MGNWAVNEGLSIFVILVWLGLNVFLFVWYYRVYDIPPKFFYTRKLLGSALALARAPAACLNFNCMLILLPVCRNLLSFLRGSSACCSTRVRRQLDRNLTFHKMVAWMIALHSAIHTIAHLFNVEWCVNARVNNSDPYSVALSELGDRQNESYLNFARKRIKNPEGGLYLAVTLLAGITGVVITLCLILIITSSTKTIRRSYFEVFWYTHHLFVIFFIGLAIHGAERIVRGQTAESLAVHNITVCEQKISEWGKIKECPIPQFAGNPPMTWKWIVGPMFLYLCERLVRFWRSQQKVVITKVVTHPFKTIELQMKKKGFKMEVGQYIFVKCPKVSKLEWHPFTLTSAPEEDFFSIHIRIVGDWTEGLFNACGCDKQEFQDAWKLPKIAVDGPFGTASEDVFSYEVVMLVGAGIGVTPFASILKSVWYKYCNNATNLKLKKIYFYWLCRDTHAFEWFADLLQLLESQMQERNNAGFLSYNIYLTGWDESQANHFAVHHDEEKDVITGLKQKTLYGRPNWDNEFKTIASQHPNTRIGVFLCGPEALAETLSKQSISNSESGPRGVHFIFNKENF
Chain of NADPH oxidase 4 (Homo sapiens) (Q9NPH5 whole entry, looked up): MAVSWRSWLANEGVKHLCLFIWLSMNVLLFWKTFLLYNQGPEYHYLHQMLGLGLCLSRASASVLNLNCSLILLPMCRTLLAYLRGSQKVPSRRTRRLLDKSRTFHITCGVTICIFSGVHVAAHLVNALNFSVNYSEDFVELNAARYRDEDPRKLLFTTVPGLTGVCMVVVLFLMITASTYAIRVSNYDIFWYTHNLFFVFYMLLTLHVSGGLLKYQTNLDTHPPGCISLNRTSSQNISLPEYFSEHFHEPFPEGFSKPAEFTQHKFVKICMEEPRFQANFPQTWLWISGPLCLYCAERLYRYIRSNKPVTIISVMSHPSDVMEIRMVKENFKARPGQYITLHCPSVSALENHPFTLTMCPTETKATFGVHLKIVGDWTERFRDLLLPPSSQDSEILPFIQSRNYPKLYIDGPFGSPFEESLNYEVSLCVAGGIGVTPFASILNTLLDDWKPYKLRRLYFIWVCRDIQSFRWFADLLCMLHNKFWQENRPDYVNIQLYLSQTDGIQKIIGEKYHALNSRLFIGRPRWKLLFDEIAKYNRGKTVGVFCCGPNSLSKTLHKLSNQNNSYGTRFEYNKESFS
Chain of NADPH oxidase 5 (Homo sapiens) (Q96PH1 whole entry, looked up): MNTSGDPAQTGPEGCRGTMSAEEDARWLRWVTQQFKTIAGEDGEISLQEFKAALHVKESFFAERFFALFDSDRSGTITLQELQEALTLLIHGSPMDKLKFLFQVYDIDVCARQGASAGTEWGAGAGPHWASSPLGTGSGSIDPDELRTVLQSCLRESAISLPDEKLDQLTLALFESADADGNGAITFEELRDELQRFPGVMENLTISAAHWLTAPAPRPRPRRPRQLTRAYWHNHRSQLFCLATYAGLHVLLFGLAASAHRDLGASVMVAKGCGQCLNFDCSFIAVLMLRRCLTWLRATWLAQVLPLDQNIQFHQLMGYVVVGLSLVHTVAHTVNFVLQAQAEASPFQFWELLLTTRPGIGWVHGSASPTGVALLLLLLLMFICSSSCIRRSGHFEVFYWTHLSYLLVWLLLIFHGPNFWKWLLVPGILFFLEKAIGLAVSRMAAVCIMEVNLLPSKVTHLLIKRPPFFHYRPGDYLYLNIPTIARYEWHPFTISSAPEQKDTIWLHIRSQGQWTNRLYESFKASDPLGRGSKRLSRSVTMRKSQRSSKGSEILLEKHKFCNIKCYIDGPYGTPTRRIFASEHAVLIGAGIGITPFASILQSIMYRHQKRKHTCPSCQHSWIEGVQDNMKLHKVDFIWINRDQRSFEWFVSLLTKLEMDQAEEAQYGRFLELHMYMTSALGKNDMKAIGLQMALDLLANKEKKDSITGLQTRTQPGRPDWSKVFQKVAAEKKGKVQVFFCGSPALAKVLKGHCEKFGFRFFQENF

As for `CC1CC/C=C\[C@H]2OC34C=CCN(C(C)(C)C)C(=O)[C@H]3N(CCO)C(=O)[C@@H]4C2C(=O)O1` (stereo not given in full), the z-score in experiment [1] was 0.583 (inactive); in experiment [3], 2.16 (inactive); in experiment [4], 0.518 (inactive); in experiment [5], -0.474 (inactive); in [6], 0.31 (inactive); in experiment [7], 0.615. In addition, the z-score in experiment [8] was 1.36 (inactive); in experiment [9], 0.126 (inactive); in experiment [10], 2.57; in experiment [11], -0.986; in [12], 1.09; in experiment [13], -0.593. Also, the z-score in experiment [14] was 1.16; in experiment [15], -0.197; in experiment [16], -0.669; in experiment [17], -0.354 (inactive); in experiment [18], -0.0147; in [19] it was 0.927. In addition, the z-score in experiment [20] is 0.283 (inactive). Further, the composite z-score in experiment [2] was -0.0611.
For the molecule `COc1ccc(-c2cc3c(c(-c4ccc(Oc5ccccc5)cc4)n2)[Si](C(C)C)(C(C)C)OC3)cn1`, the z-score is -1.14 (inactive) in experiment [1]; 2.85 (inactive) in experiment [3]; 1.54 (inactive) in experiment [4]; 0.208 (inactive) in experiment [5]; 0.85 (inactive) in experiment [6]; -0.837 in [7]. Also, the z-score in experiment [8] is 0.476 (inactive); in [9], 0.412 (inactive); in experiment [10], 0.179; in experiment [11] it was -0.599; in experiment [12], -0.377; in [13] it was 0.645. Further, the z-score in experiment [14] was -1.19; in [15] it was -1.75; in experiment [16], -1.43; in experiment [17], -0.47 (inactive); in [18] it was -0.845; in experiment [19], -0.973. Moreover, the z-score in experiment [20] was 1.07 (inactive). The molecule further had a composite z-score in experiment [2] of 0.0004.
For `COC(=O)C(CC#Cc1ccc2c(c1)[C@]1(C(=O)N2)[C@H](c2ccc(OCCO)cc2)N2[C@H](c3ccccc3)[C@H](c3ccccc3)OC(=O)[C@H]2[C@@H]1C(=O)N1CCc2cc(OC)c(OC)cc2C1)C(=O)OC`, the z-score in experiment [1] is -0.339 (inactive); in experiment [3], 3.44 (inactive); in experiment [4], 1.89 (inactive); in [5], 0.506 (inactive); in experiment [6], 0.754 (inactive); in experiment [7], -0.214. The z-score is 1.13 (inactive) in experiment [8]; 0.632 (inactive) in [9]; 1.96 in experiment [10]; 0.442 in [11]; 1.16 in experiment [12]; 0.578 in [13]. Further, the z-score is -0.952 in experiment [14]; -0.578 in experiment [15]; -0.156 in experiment [16]; -0.0627 (inactive) in [17]; -0.929 in experiment [18]; -1.11 in experiment [19]. Besides, the z-score in experiment [20] was 0.161 (inactive). Moreover, the composite z-score in experiment [2] is 1.08.
In the case of `COC(=O)[C@@]1(Cc2ccc(OC)cc2)[C@H]2c3cc(C(=O)N4CCCC4)n(CCN4CNCC4=O)c3C[C@H]2CN1C(=O)c1ccccc1`, the z-score in [1] is -0.82 (inactive); in experiment [3] it was 2.95 (inactive); in experiment [4], 0.0621 (inactive); in [5] it was 0.775 (inactive); in experiment [6], 0.838 (inactive); in [7], 0.287. The z-score in experiment [8] is 0.468 (inactive); in experiment [9], -2.36 (inactive); in experiment [10], -4.44; in experiment [11] it was -0.215; in experiment [12] it was 0.0334; in experiment [13], -0.137. Besides, the z-score in [14] is -0.105; in [15], -2.17; in [16] it was 0.696; in [17], -0.514 (inactive); in experiment [18], -0.429; in [19], -0.162. Moreover, in [20], the z-score is -0.936 (inactive). For the same molecule, the composite z-score in experiment [2] was determined as 1.86.
As for `COc1ccccc1CN1C(=O)c2ccccc2[C@@]2(Cc3ccccc3N(CC(C)C)C2=O)[C@@H]1c1ccc(CO)cc1`, the z-score in [1] was -0.12 (inactive); in experiment [3], 0.226 (inactive); in experiment [4] it was 0.215 (inactive); in experiment [5], 0.297 (inactive); in [6], 0.109 (inactive); in experiment [7], 0.0317. Besides, the z-score is -0.0964 (inactive) in experiment [8]; 0.11 (inactive) in [9]; 1.12 in [10]; 0.211 in experiment [11]; 0.444 in experiment [12]; -0.385 in [13]. Moreover, the z-score in experiment [14] is -0.481; in experiment [15], -0.0712; in [16], -0.204; in experiment [17], 0.211 (inactive); in experiment [18], -0.887; in experiment [19], -0.0409. Further, the z-score in [20] is -1.03 (inactive). In experiment [2], this molecule showed a composite z-score of -0.827.
In the case of `CC(C)[Si](C#Cc1ccc(Oc2ccccc2)cc1)(O[Si](C#Cc1ccc(Oc2ccccc2)cc1)(C(C)C)C(C)C)C(C)C`, the z-score in [1] was 0.555 (inactive); in [3] it was 2.62 (inactive); in experiment [4], 1.85 (inactive); in experiment [5], 0.226 (inactive); in experiment [6], 1.39 (inactive); in [7] it was 0.335. Further, the z-score in experiment [8] is 1.49 (inactive); in experiment [9] it was 1.46 (inactive); in experiment [10], -1.34; in experiment [11] it was 0.271; in [12], 0.587; in experiment [13], -0.377. Besides, the z-score in experiment [14] is -1.58; in [15], -0.743; in experiment [16], -0.683; in experiment [17], 0.733 (inactive); in [18], 0.0384; in experiment [19], -0.00729. Further, in [20], the z-score is 0.162 (inactive). In experiment [2], this molecule came in with a composite z-score of -0.103.
With `COc1ccc(CCNC(=O)[C@@]2(C)c3ccccc3C(=O)N(C(C)C)[C@H]2c2ccc(CO)cc2)cc1`, the z-score in [1] is 0.312 (inactive); in experiment [3] it was 1.66 (inactive); in experiment [4], 0.133 (inactive); in experiment [5], 0.386 (inactive); in experiment [6], -0.0145 (inactive); in experiment [7], -0.441. Also, the z-score is -1.12 (inactive) in experiment [8]; -0.479 (inactive) in experiment [9]; -0.224 in [10]; 0.133 in [11]; -0.103 in experiment [12]; 0.779 in experiment [13]. In addition, the z-score in experiment [14] is -1.35; in [15] it was -0.974; in [16], 2.6; in [17] it was 0.169 (inactive); in [18] it was -0.0396; in [19] it was -0.03. For the same molecule, the z-score in experiment [20] was -0.0933 (inactive). Further, the composite z-score in [2] was -0.28.
As to `COC(=O)C(CC#Cc1ccc2c(c1)[C@]1(C(=O)N2)[C@H](c2ccc(OCCO)cc2)N2[C@H](c3ccccc3)[C@H](c3ccccc3)OC(=O)[C@H]2[C@@H]1C(=O)Nc1nc2ccccc2s1)C(=O)OC`, the z-score was 1.99 (inactive) in experiment [1]; 4.42 (inactive) in experiment [3]; 1.76 (inactive) in experiment [4]; 0.66 (inactive) in [5]; 1.82 (inactive) in experiment [6]; -0.206 in experiment [7]. The z-score in [8] is 1.18 (inactive); in experiment [9], 0.786 (inactive); in experiment [10], 1.03; in experiment [11], 0.214; in [12], 0.368; in [13] it was 0.94. Moreover, the z-score was -2.56 in experiment [14]; -2.73 in [15]; -2.98 in [16]; 1.67 (inactive) in experiment [17]; -1.11 in experiment [18]; -1.29 in experiment [19]. Besides, in [20], the z-score was 0.84 (inactive). Besides, the composite z-score in [2] was -0.0611.
